This is one part of the list. Unmarked numbers belong to inactive results.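 Rule for the calls: active = percent inhibition of 50% or more; inactive = the rest.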
Tested on: Hepatitis C virus NS3 helicase
Experiment: HCV NS3 helicase inhibitors, retest, confirmation, biochemical, fluorescence polarization, ChemBridge library (AID 720485)
Settings: NS3h binding to Cy5-dT15 DNA, at 100 µM, active compounds read high

With `CCOc1cc(C=C2C(=O)NC(=O)NC2=O)cc(Br)c1OCCOc1ccccc1C` the inhibition was 23.5%.
